Source: PubChem BioAssay (NCATS)
Results filed as inconclusive are left out. Values without a mark were called inactive. Calls follow the shape of the dose curve; as a rule, active = well fitted inhibition curve with a large enough effect; inconclusive = small, poorly fitted or top-dose-only effect; inactive = flat fitted curve, though single readings scatter.

Biological target: Calcium and integrin-binding protein 1 (Homo sapiens) (UniProt Q99828)
Assay: Primary qHTS for Identification of Calcium Integrin Binding Protein 1 (CIB1) Competitor (AID 1508620);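 also: GST tagged CIB1 binding a fluorescein labelled alphaIIb integrin peptide tracer; top concentration of the series differs between compounds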
Conditions: CIB1-GST / FITC-alphaIIb peptide fluorescence polarization; series mostly up to 114 µM; activity change, negative = inhibition: at the top concentration
Summary of the method: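 CIB1-GST (1 uM final) and compound incubated 15 min at room temperature before adding FITC-alphaIIb peptide tracer (100 nM final). Competition for binding read by fluorescence polarization (ex 480, em 540) after another 15 min at room temperature.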
% is scaled to controls: 0 for no effect and ±100 for the full control effect.

Chain of Calcium and integrin-binding protein 1 (Homo sapiens) (Q99828 whole entry, looked up): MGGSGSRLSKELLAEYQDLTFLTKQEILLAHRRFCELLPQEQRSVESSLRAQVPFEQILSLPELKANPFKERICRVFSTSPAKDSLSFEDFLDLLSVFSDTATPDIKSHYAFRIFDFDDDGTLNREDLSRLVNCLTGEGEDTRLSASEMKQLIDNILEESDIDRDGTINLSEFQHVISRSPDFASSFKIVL

Structure (SMILES) | activity change, negative = inhibition
CC(=O)N1CCc2ccc(O)c(OC3OC(COC4OCC(O)(CO)C4O)C(O)C(O)C3O)c2C1Cc1ccc(O)cc1 (stereo not given) | -1.42% [at 30.2 µM]
CCC1C(=O)OC23C=C[C@@H]4C(C(=O)O)=CO[C@H](O[C@@H]12)[C@@H]43 (stereo not given in full) | -5.08%
CNC(C)C(=O)NC(C(=O)N1CCCC1c1nc(C(=O)c2ccc(F)cc2)cs1)C1CCCCC1 (stereo not given) | 4.31%
O=C(c1ccc2nccnc2c1)N1CCCCC1 | -4.02%
C=CC(C)(O)CC/C=C(\C)C(=O)OC1C(O)C(CO)OC(OC(=O)C23CCC(C)(C)CC2C2=CCC4C5(C)CCC(OC6OC(COC7OCC(OC(C)=O)C(O)C7OC7OC(COC(C)=O)C(O)C(O)C7O)C(O)C(O)C6O)C(C)(C)C5CCC4(C)C2(C)C(O)C3O)C1OC1OCC(OC2OCC(O)C(OC3OCC(O)C(O)C3O)C2O)C(O)C1O (stereo not given) | 3.39% [at 12.4 µM]
C[C@@H]1O[C@@H](OC[C@H]2O[C@@H](OC(CCCCc3ccc(O)cc3)CCc3ccc(O)cc3)[C@H](O)[C@@H](O)[C@@H]2O)[C@H](O)[C@H](O)[C@H]1O (stereo not given in full) | -2.03% [at 30.2 µM]
CC(=O)O[C@H]1[C@H](O[C@H]2[C@@H]3C=CO[C@@H](O[C@@H]4O[C@H](CO)[C@@H](O)[C@H](O)[C@H]4O)[C@@H]3[C@@]3(CO)O[C@@H]23)O[C@@H](C)[C@H](OC(=O)/C=C/c2ccccc2)[C@H]1OC(=O)/C=C/c1ccccc1 | 5.18% [at 30.2 µM]
C=CC1C(OC2OC(CO)C(O)C(O)C2O)OC=C(C(=O)OC)C1CC(=O)OCC1C(C)C(O)CC1C(CO)COC(=O)CC1C(C(=O)O)=COC(OC2OC(CO)C(O)C(O)C2O)/C1=C\C (stereo not given) | -1.32% [at 30.2 µM]
CC(=O)O[C@@H]1CC(C)=C2[C@H]1[C@H](C)CC[C@H]2/C=C(\C)C(=O)O | 1.84%
O=C(O)CCCCCC[C@H]1C(=O)NC(=O)N1CC[C@@H](O)C1CCCCC1 | 3.99%
C[C@@H]1CCC2C(C)(C)[C@H](O)CC[C@]2(C)[C@@]12Cc1c(O)cc3c(c1O2)CN([C@@H](CCC(=O)O)C(=O)O)C3=O (stereo not given in full) | -3.32% [at 57.7 µM]
Cc1cn(C2C=CC(CO)O2)c(=O)[nH]c1=O (stereo not given) | 2.6%
CN(C)c1nc(NC2CCC(NC(=O)c3ccc(F)c(F)c3)CC2)nc2ccccc12 (stereo not given) | 6.63%
CC(C)(C)OC(=O)N1CCC(OCc2nc(-c3ccncc3)no2)CC1 | 7.12%
C[C@@H]1O[C@@H](O[C@H]2[C@H](OC(=O)[C@]34CCC(C)(C)C[C@H]3C3=CCC5[C@@]6(C)C[C@H](O)[C@H](O[C@@H]7O[C@H](CO)[C@@H](O)[C@H](O)[C@H]7O)[C@@](C)(CO)C6[C@H](O)C[C@@]5(C)[C@]3(C)C[C@H]4O)OC[C@H](O)[C@@H]2O)[C@H](O)[C@H](O)[C@H]1O[C@@H]1OC[C@@H](O)[C@H](O[C@H]2OC[C@](O)(CO)[C@H]2O)[C@H]1O (stereo not given in full) | 3.47% [at 12.4 µM]
CC(C)/C=C1\NC(=O)C(C(C)C)n2c1nc1c(c2=O)C=CC=CO1 (stereo not given) | -4.61% [at 57.7 µM]
CCCC(=O)O[C@@H]1[C@@H]2[C@@H](OC(C)=O)[C@]3(C)C(=O)[C@H]4[C@@H](OC(C)=O)C(C)(C)C[C@H]4[C@]3(C)C(=O)[C@@]2(OC(C)=O)C[C@@H]1C | 1.92% [at 57.7 µM]
COc1ccc(Oc2cc(C)c(-c3csc(NC(=O)c4ccncc4)n3)c(C)c2)cc1 | -4.91%
O=C(O)C1CN(Cc2ccc(-c3nc4cc(Cc5ccccc5F)ccc4s3)c(F)c2)C1 | 2.04% [at 30.2 µM]
O=C(CO)[C@@H](O)[C@H](O[C@@H]1O[C@H](CO)[C@H](O)[C@H](O)[C@H]1O)[C@H](O)CO | 2.6%
O=C1CSc2ccccc2N1Cc1cccc(C(F)(F)F)c1 | -1.02%
CC(=O)c1cc2c(cc1O)OC(C)(C)C=C2 | -3.49%
C=C1C(=O)O[C@@H]2C[C@H](C)[C@@]3(O)C=C(C(C)=O)[C@]4(CC3C[C@H]12)C(=O)O[C@H]1C[C@@H](C)C(CCC(C)=O)=CC[C@H]14 (stereo not given in full) | -17.1% [at 57.7 µM]
C[C@@H]1O[C@@H](O[C@@H]2[C@@H](O)[C@@H](O[C@]3(CO)O[C@H](CO)[C@@H](O)[C@@H]3OC(=O)/C=C/c3ccc(O)cc3)O[C@H](CO)[C@H]2OC(=O)/C=C/c2ccc(O)cc2)[C@H](O)[C@H](O)[C@H]1O[C@@H]1O[C@@H](C)[C@H](O[C@@H]2OC[C@](O)(CO)[C@H]2O)[C@@H](O)[C@H]1O | 0.266% [at 30.2 µM]
CCOCc1cc(OC)c(-c2ccc(C[C@H](NC(=O)c3c(F)cccc3F)C(=O)O)cc2)c(OC)c1 | 1.37%
